# Reference: PubChem BioAssay (NCI)
# Compounds without any hit were thinned out: in the full panel of roughly 83,000, 20% have a hit.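 Activity criterion: percent growth below 10, measured after cells in 96-well plates were exposed to a single compound concentration for 48 hours.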 Values without a mark were called inactive. Calls of active or inactive are those of the source.
# How the values were obtained:
# Experiment in all cases: NCI-60 one-dose screen, 48 h (100 = growth as untreated, 0 = no growth, -100 = all killed)
# [1] = test system: NCI-H322M lung; conditions: 10 µM
# [2] = test system: HOP-62 NSCLC; conditions: 10 µM
# [3] = test system: NCI-H460 lung; conditions: 10 µM
# [4] = test system: NCI-H522 lung; conditions: 10 µM
# [5] = test system: A549/ATCC NSCLC; conditions: 10 µM
# [6] = test system: DU-145 prostate; conditions: 10 µM
# [7] = test system: MALME-3M melanoma; conditions: 10 µM
# [8] = test system: SF-268 CNS; conditions: 10 µM
# [9] = test system: SF-295 CNS; conditions: 10 µM
# [10] = test system: SF-539 CNS; conditions: 10 µM
# [11] = test system: UACC-257 melanoma; conditions: 10 µM
# [12] = test system: M14 melanoma; conditions: 10 µM
# [13] = test system: HCT-15 colon; conditions: 10 µM
# [14] = test system: HT29 colon; conditions: 10 µM
# [15] = test system: SNB-75 CNS; conditions: 10 µM
# [16] = test system: PC-3 prostate; conditions: 10 µM
# [17] = test system: SK-MEL-5 melanoma; conditions: 10 µM
# [18] = test system: UACC-62 melanoma; conditions: 10 µM
# [19] = test system: SK-MEL-2 melanoma; conditions: 10 µM
# [20] = test system: HL-60(TB) leukemia; conditions: 10 µM unless noted
Structure (SMILES),growth [1],growth [2],growth [3],growth [4],growth [5],growth [6],growth [7],growth [8],growth [9],growth [10],growth [11],growth [12],growth [13],growth [14],growth [15],growth [16],growth [17],growth [18],growth [19],growth [20]
CC[C@]12C=CCN3CC[C@@]4(c5ccc(OC)cc5N(C)[C@H]4[C@@](O)(C(=O)OC)[C@@H]1OC(=O)CCC[P+](c1ccc(C)cc1)(c1ccc(C)cc1)c1ccc(C)cc1)[C@@H]32,-98.4% (active),-81.6% (active),-85.2% (active),-86.3% (active),-90.3% (active),-78.5% (active),-94.4% (active),-46.3% (active),-89.1% (active),-96.6% (active),-92.7% (active),-85.3% (active),-91% (active),-80.7% (active),-61.2% (active),-83.3% (active),-99.4% (active),-96.8% (active),-85.4% (active),-47.5% (active)
COc1ccc2cc([C@H](C)C(=O)[Se]CCC#N)ccc2c1,-21.6% (active),-81.2% (active),-27.2% (active),-95.6% (active),-64.9% (active),-76.4% (active),-44.7% (active),-45.8% (active),-70.3% (active),-67.3% (active),-76.9% (active),-63.9% (active),-31.7% (active),-49.3% (active),-46.8% (active),-10.1% (active),-70.4% (active),-67.7% (active),-42.1% (active),
COC(=O)c1ccc(-n2cc(CCCN(CCNc3ccnc4cc(Cl)ccc34)C(=O)CCC(=O)O[C@@H]3O[C@@H]4OC5(C)CC[C@H]6[C@H](C)CC[C@@H]([C@H]3C)[C@@]46OO5)nn2)cc1,71%,64.5%,52.1%,7.38% (active),44.4%,59.8%,-61.5% (active),59.2%,43.8%,39%,35%,47.1%,-4.92% (active),5.91% (active),67.3%,39.7%,-70.1% (active),36.8%,29.4%,-30.7% (active)
CCOP(=O)(CC(F)(F)C(F)(F)F)OCC,100%,90.9%,91.6%,-77.3% (active),76.2%,14.9%,-70.4% (active),80.4%,97.7%,-48.6% (active),-31.4% (active),-53.3% (active),-33.2% (active),-44.6% (active),79.4%,63.8%,78.9%,44.7%,29.5%,17.2%
CC(C)N=C([Se])NC(=O)c1ccccc1,-3.38% (active),8.36% (active),-25.8% (active),-77.7% (active),8.83% (active),-74.6% (active),-24.7% (active),14.3%,-23.9% (active),-82.9% (active),-36.2% (active),-65.2% (active),1.65% (active),12.5%,-49.5% (active),-21.8% (active),-57.1% (active),-35.3% (active),-40% (active),-15.4% (active)
C[C@H]1[C@H](OC(=O)CCC(=O)Nc2cnccn2)O[C@@H]2OC3(C)CC[C@H]4[C@H](C)CC[C@@H]1[C@@]24OO3,77.4%,53.6%,29.6%,-13.6% (active),62.6%,77.7%,27.5%,56.3%,41.7%,33.2%,56.1%,35.9%,12%,27.3%,72.6%,36.6%,26.9%,26.3%,31.2%,0.224% (active)
C[C@H]1[C@H](OC(=O)CCC(=O)N(CCCc2cn(-c3ccc(C#N)cc3)nn2)CCNc2ccnc3cc(Cl)ccc23)O[C@@H]2OC3(C)CC[C@H]4[C@H](C)CC[C@@H]1[C@@]24OO3,82.9%,66.4%,58.2%,7.88% (active),51.5%,69.3%,13.3%,54.9%,53.8%,44.5%,58.3%,48.1%,12.1%,18.6%,72.1%,33.9%,22.9%,43.3%,31.4%,-29.9% (active)
CC12OOC(C)(OO1)C2CCC(=O)OCCNc1ccnc2cc(Cl)ccc12 (stereo not drawn),96.6%,96.8%,45.2%,-79.2% (active),9.38% (active),-53.9% (active),-73% (active),97%,83%,35.6%,82.1%,14.6%,-73.2% (active),-59.8% (active),90.5%,53.6%,36.5%,88.1%,107%,-40.3% (active)
C[C@H]1[C@@H](Oc2ccc(-c3cn(-c4ccnc5cc(Cl)ccc45)nn3)cc2)O[C@@H]2OC3(C)CC[C@H]4[C@H](C)CC[C@@H]1[C@@]24OO3,69.3%,46.3%,25.3%,2.18% (active),35.2%,51.6%,13.7%,46.3%,37.6%,30.5%,41.1%,31.8%,12.8%,22.3%,61.6%,29.2%,20.3%,21.2%,7.17% (active),6.05% (active)
O=C(/C=C/c1ccc(Cl)cc1Cl)c1nc2ccccc2n1Cc1ccc(Br)cc1,84.4%,94.8%,78.1%,88.2%,86.5%,83.9%,84%,81%,79.4%,84%,84.4%,78.4%,46.6%,53.9%,50.4%,67.1%,85%,60.7%,97.2%,60%
CC[C@]12C=CCN3CC[C@@]4(c5ccc(OC)cc5N(C)[C@H]4[C@@](O)(C(=O)OC)[C@@H]1OC(=O)CCCC[P+](C1CCCCC1)(C1CCCCC1)C1CCCCC1)[C@@H]32,16.1%,9.52% (active),5.27% (active),-71.8% (active),11.6%,9.57% (active),-95.9% (active),-70.5% (active),-19.6% (active),-93.9% (active),-82.1% (active),-83.5% (active),75.2%,-24% (active),-81.4% (active),3.69% (active),-96.1% (active),-96.9% (active),-88% (active),-36.7% (active)
Cc1c2oc3c(C)ccc(C(=O)N[C@@H]4C(=O)N[C@H](C(C)C)C(=O)N5CCC[C@H]5C(=O)N(C)CC(=O)N(C)[C@@H](C(C)C)C(=O)OC4C)c3nc-2c(C(=O)N[C@@H]2C(=O)N[C@H](C(C)C)C(=O)N3CC(=O)C[C@H]3C(=O)N(C)CC(=O)N(C)[C@@H](C(C)C)C(=O)OC2C)c(N)c1=O (stereo partly drawn),4.93% (active),-21% (active),5.56% (active),-38.6% (active),8.06% (active),12.8%,-14.5% (active),-9.63% (active),1.34% (active),-28.4% (active),-28% (active),-8.68% (active),3.67% (active),1.14% (active),-70.6% (active),1.32% (active),-48.6% (active),-57.5% (active),-68.5% (active),
C[C@H]1[C@@H](CC(=O)N[C@@H](Cc2coc3ccccc23)B(O)O)O[C@@H]2OC3(C)CC[C@H]4[C@H](C)CC[C@@H]1[C@@]24OO3,19.6%,-17.3% (active),-28.2% (active),-74.5% (active),19.1%,21.6%,-60% (active),20.4%,-88.8% (active),-96.4% (active),-41% (active),-44% (active),-62.3% (active),-57.6% (active),-19.3% (active),-25.6% (active),-97.2% (active),-90.8% (active),-53.6% (active),-4.67% (active)
CC[C@]12C=CCN3CC[C@@]4(c5ccc(OC)cc5N(C)[C@H]4[C@@](O)(C(=O)OC)[C@@H]1OC(=O)CCCC[P+](c1ccc(OC)cc1)(c1ccc(OC)cc1)c1ccc(OC)cc1)[C@@H]32,-89.6% (active),-80.8% (active),-87% (active),-81.9% (active),-83.7% (active),-58.2% (active),-97.2% (active),-38.1% (active),-93.6% (active),-97.4% (active),-93.4% (active),-89.8% (active),-5.69% (active),-63.1% (active),-95.4% (active),-37.2% (active),-97% (active),-95.2% (active),-91.4% (active),-45.2% (active)
